# Laboratory results: the supplement of paper PMC10515830
# Structures can show the parent of a compound that is named as a salt.
# Columns and labels:
# Conditions in all cases: 10 µM; exposure time 6 h
# [1] = test system: Danio rerio larvae (5 dpf); test: difference in excitability vs DMSO (percentage points); higher = more excitable than DMSO
# Method in brief: (§1)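 Wild-type zebrafish larvae at 5 dpf were kept in 96-well plates and exposed for 6 h to 100 µL egg water holding library compound at a final concentration of 10 µM. From 3 h into exposure, the plates were held at 28.5 ℃ and photographed every 6 s through a 3-h programme of moving lines and 100 ms, 400Hz tones. Each behaviour was scored by Z-LaP Tracker, a DeepLabCut model, and averaged over 48 larvae per compound. Every value gives the compound mean minus the vehicle control mean, in percentage points.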
# [2] = test system: Danio rerio larvae (5 dpf); test: difference in startle response vs DMSO (percentage points); higher = stronger startle than DMSO
# Method in brief: as §1
# [3] = test system: Danio rerio larvae (5 dpf); test: difference in activity during first hour vs DMSO (percentage points); higher = more activity than DMSO
# Method in brief: as §1
# [4] = test system: Danio rerio larvae (5 dpf); test: difference in habituation to acoustic stimuli vs DMSO (percentage points); higher = more habituation than DMSO
# Method in brief: as §1
# [5] = test system: Danio rerio larvae (5 dpf); test: difference in combined optomotor response to red, green and blue moving lines vs DMSO (percentage points); higher = stronger optomotor response than DMSO
# Method in brief: as §1
SMILES,difference in excitability [1],difference in startle response [2],difference in activity during first hour [3],difference in habituation to acoustic stimuli [4],difference [5]
COc1ccc([C@@H]2Sc3ccccc3N(CCN(C)C)C(=O)[C@@H]2OC(C)=O)cc1 [Diltiazem (hydrochloride)],8.73,-1.93,11.2,-8.44,1.27
CCOc1cc([C@@H](CS(C)(=O)=O)N2C(=O)c3cccc(NC(C)=O)c3C2=O)ccc1OC [Apremilast],0.408,3.1,-6.82,-0.561,-3.01
CCc1nc(N)nc(N)c1-c1ccc(Cl)cc1 [Pyrimethamine],12.2,1.26,9.34,-3.84,5.09
CC[C@H]1OC(=O)[C@H](C)[C@@H](O[C@H]2C[C@@](C)(OC)[C@@H](O)[C@H](C)O2)[C@H](C)[C@@H](O[C@@H]2O[C@H](C)C[C@H](N(C)C)[C@H]2O)[C@](C)(OC)C[C@@H](C)C(=O)[C@H](C)[C@@H](O)[C@]1(C)O [Clarithromycin],7.19,1.97,11.7,-1.55,6.95
Cc1cccc(C)c1OCC(=O)N[C@@H](Cc1ccccc1)[C@@H](O)C[C@H](Cc1ccccc1)NC(=O)[C@H](C(C)C)N1CCCNC1=O [Lopinavir],10.5,-2.95,-0.504,-4.82,-0.255
CNCC(=O)OCc1cccnc1N(C)C(=O)OC(C)[n+]1cnn(C[C@](O)(c2cc(F)ccc2F)[C@@H](C)c2nc(-c3ccc(C#N)cc3)cs2)c1 (stereo not given in full) [Isavuconazonium (sulfate)],28.4,4.1,-13.1,-2.82,-5.6
C[N+](C)(C)CCOC(N)=O [Carbamoylcholine (chloride)],2.95,2.73,-0.038,1.09,1.31
CC(c1cc2ccccc2s1)N(O)C(N)=O (stereo not given) [Zileuton],3.87,-0.493,-3.58,-0.832,6
CC(=O)O[C@]1(C(C)=O)CC[C@H]2[C@@H]3C[C@H](C)C4=CC(=O)CC[C@]4(C)[C@H]3CC[C@@]21C [Medroxyprogesterone 17-acetate],9.28,-1.88,-1.67,-11.4,-9.37
CC(C)[C@H](N)C(=O)OCC(CO)OCn1cnc2c(=O)nc(N)[nH]c21 (stereo not given in full) [Valganciclovir (hydrochloride)],-0.104,2.52,-5.18,1.35,3.33
Nc1nc(=O)c2c([nH]1)NC[C@H](CNc1ccc(C(=O)N[C@@H](CCC(=O)O)C(=O)O)cc1)N2C=O [L-Folinic Acid (calcium salt)],-3.02,-0.777,-9.87,-0.456,-0.774
Cc1cn([C@H]2C=C[C@@H](CO)O2)c(=O)[nH]c1=O [Stavudine],7.17,-2.71,-1.82,5.47,4.85
Cc1ccc(C(=O)Nc2ccc(CN3CCN(C)CC3)c(C(F)(F)F)c2)cc1C#Cc1cnc2cccnn12 [Ponatinib],7.08,-6.04,-11,-7.62,-12.5
Clc1ccc(C(c2ccccc2Cl)C(Cl)Cl)cc1 (stereo not given) [Mitotane],5.19,-9.33,60.8,-11.8,-15.4
NC[C@@H]1O[C@@H](O[C@H]2[C@H](O)[C@@H](O[C@H]3O[C@H](CO)[C@@H](O)[C@H](N)[C@H]3O)[C@H](N)C[C@@H]2N)[C@@H](O)[C@H](O)[C@H]1O [Kanamycin A (sulfate)],8.55,-4.02,4.22,3.45,4.39
CN1CCN(C2=Nc3cc(Cl)ccc3Nc3ccccc32)CC1 [Clozapine],9.35,-11.3,37.7,-6.72,5.08
O=C(CCCN1CC=C(n2c(=O)[nH]c3ccccc32)CC1)c1ccc(F)cc1 [Droperidol],29,-1.85,12.3,-7.94,-0.322
CN(C)CCOc1ccc(/C(=C(/CCCl)c2ccccc2)c2ccccc2)cc1 [Toremifene (citrate)],4.69,-6.57,9.64,-7.15,-13.3
NC[C@H]1CC[C@H](C(=O)O)CC1 [Tranexamic Acid],6.95,8.18,13.1,1.19,10.9
COc1cc(C)c(/C=C/C(C)=C/C=C/C(C)=C/C(=O)O)c(C)c1C [Acitretin],6.34,-12.5,50.6,-15.4,-20.9
CC1(C)S[C@@H]2[C@H](NC(=O)[C@H](N)c3ccccc3)C(=O)N2[C@H]1C(=O)O [Ampicillin (sodium salt)],2.42,0.739,-2.5,-4.92,-2.47
COc1c(N2C[C@@H]3CCCN[C@@H]3C2)c(F)cc2c(=O)c(C(=O)O)cn(C3CC3)c12 [Moxifloxacin (hydrochloride)],22.9,4.54,5.78,3.51,3.81
O=c1[nH]c(=O)n([C@H]2C[C@H](O)[C@@H](CO)O2)cc1I [Idoxuridine],6.91,0.604,-3.04,5.55,2.86
